Holding throughout (assay): NCI-60 one-dose screen, 48 h (100 = growth as untreated, 0 = no growth, -100 = all killed)
Common to all, as to conditions: 10 µM unless noted

Experiment [1] concerns NCI-H23 lung.
The subject of experiment [2] is NCI-H226 lung.
The subject of experiment [3] is NCI-H322M lung.
In experiment [4] the test system is HOP-62 NSCLC.
Experiment [5] concerns NCI-H460 lung.
Experiment [6] concerns HOP-92 NSCLC.
Experiment [7] has as its system NCI-H522 lung.
Experiment [8] deals with A549/ATCC NSCLC.
Experiment [9] relates to 786-0 renal.

About 83,000 compounds went through this panel and 20% of them were active in at least one assay; those are over-represented in the sample as a whole.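 48-hour exposure, single concentration, 96-well plates; percent growth endpoint where 0 means no net growth. Active: below 10.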 Unmarked numbers belong to inactive results. Activity calls are given as the source filed them.

For the compound `COc1cc(C(=O)/C=C/c2c(C(F)(F)F)nc3ccccn23)cc(OC)c1OC`, the growth is -50.3% (active) in experiment [1]; -25.5% (active) in experiment [2]; 8.14% (active) in experiment [3]; -26.9% (active) in experiment [4]; -44.4% (active) in experiment [5]; 2.54% (active) in experiment [6]. Further, the growth was -51.4% (active) in experiment [7], 9.73% (active) in experiment [8] and -60.9% (active) in experiment [9].
As to `CCc1c(C(=O)N[C@@H]2c3cc(Cl)ccc3CC[C@@H]2O)[nH]c(C)c1C(C)=O`, the growth was 100% in [1]; 76.5% in experiment [2]; 91.2% in experiment [3]; 72.1% in [4]; 33.6% in experiment [5]; 84.1% in experiment [6]. Moreover, the growth was 65.9% in experiment [7], 62% in [8] and 89.3% in experiment [9].
In the case of `CCCN1CCN(c2ccc3nc(-c4ccc5nc(-c6ccc(OCC)c(OCC)c6)[nH]c5c4)[nH]c3c2)CC1`, the growth is -53.3% (active) in [1]; -58.2% (active) in experiment [2]; -18.7% (active) in experiment [3]; -64.9% (active) in experiment [4]; -80.3% (active) in [5]; 40.5% in [6]. The growth in [7] is -44.8% (active); in [8], -50.2% (active); in experiment [9], -89% (active).
`CC1(C)N=C(N)N=C(N)N1c1ccc(Cl)c(Cl)c1`: the growth in experiment [1] was 19.2%; in experiment [2], 52.1%; in [3] it was 52.7%; in experiment [4], 16.4%; in [5] it was 17%; in [6], 72.3%. Moreover, the growth is 45.3% in [7], 30.1% in experiment [8] and 9.73% (active) in [9].
Regarding `OC(CBr)c1ccnc2ccccc12` (stereo not given), the growth is 96.8% in experiment [1]; 92.3% in experiment [2]; 102% in experiment [3]; 99.1% in experiment [4]; 105% in [5]; 89.3% in experiment [6]. For the same compound, the growth is 71.8% in [7], 96.3% in experiment [8] and 99.1% in experiment [9].
As for `O=C1C(Cl)C(c2ccccc2Cl)N1n1cnnc1` (stereo not given), the growth in experiment [1] is 101%; in experiment [2] it was 102%; in experiment [3], 93.5%; in experiment [4], 73.5%; in experiment [5] it was 101%; in experiment [6], 91.1%. Besides, the growth in experiment [7] was 92.9%; in [8] it was 91.1%; in [9], 97.1%.
Take `O=C(Oc1ccc([N+](=O)[O-])cc1)c1ccc(CBr)cc1`: the growth is 98.5% in experiment [1]; 106% in experiment [2]; 100% in [3]; 139% in experiment [4]; 100% in experiment [5]; 88.5% in experiment [6]. For the same compound, the figures for the growth in experiment [7], in [8] and in [9] were -21.2% (active), 97.9% and 108%, respectively.
As to `O=C1Nc2ccccc2/C1=N/N=C/c1ccc(OC2OC(CO)C(O)C(O)C2O)cc1` (stereo not given), the growth was 102% in experiment [1]; 104% in experiment [2]; 105% in experiment [3]; 103% in experiment [4]; 111% in experiment [5]; 111% in experiment [6]. For the same compound, the growth in experiment [7] is 95%; in experiment [8], 102%; in [9], 109%.
On to `O=[N+]([O-])c1ccc(-c2cc3c(Nc4ccc(Sc5nc6ccccc6s5)c(Cl)c4)ncnc3s2)cc1`, for which the growth was 19.9% in experiment [1]; 76.2% in experiment [2]; 55.5% in experiment [3]; 36.1% in experiment [4]; 11.8% in experiment [5]; 56.6% in experiment [6]. Moreover, the growth in experiment [7] is 30%; in experiment [8], 18.5%; in [9], 61.6%.
Consider `Nc1nc(N)c(-c2ccc(Cl)cc2)c(/C=C/c2ccc([N+](=O)[O-])cc2)n1`, for which the growth in experiment [1] is 90.8%; in [2], 91.4%; in experiment [3], 46.8%; in [4], 100%; in experiment [5], 11.4%; in experiment [6] it was 76.1%. The figures for the growth in experiment [7], in experiment [8] and in [9] were 97.4%, 47.9% and 99.3%, respectively.
Take `Clc1ccc2[nH]c3c(NCCCN4CCOCC4)ncnc3c2c1`: the growth in experiment [1] is 76.8%; in experiment [2], 86.1%; in experiment [3] it was 68.9%; in [4], 83.5%; in [5], 69.3%; in [6] it was 67.8%. For the same compound, the growth is 90.3% in [7], 80.1% in [8] and 80.3% in experiment [9].
Turning to `CCNCCNc1cc(-c2cccc(C(F)(F)F)c2)c(C#N)c2nc3ccccc3n12`, the growth in experiment [1] is -57.6% (active); in experiment [2], -67.2% (active); in experiment [3] it was -63.1% (active); in experiment [4] it was -75.1% (active); in [5], -70.4% (active); in experiment [6], -58.1% (active). Further, the growth in experiment [7] was -71.3% (active); in experiment [8], -91.9% (active); in experiment [9] it was -88% (active).
For `C=CCOc1cccc(/C=C2\SC(=Nc3ccc(O)cc3)NC2=O)c1`, the growth in [1] was 40.2%; in experiment [2], -9.25% (active); in experiment [3], 53.5%; in experiment [4], 25.6%; in experiment [5], 2.23% (active); in experiment [6], 30.8%. Besides, the growth is -10.9% (active) in [7], 18.6% in experiment [8] and 11.2% in experiment [9].
For the compound `Cn1cc(Nc2nccc(-c3ccc(N4CCCC4)c(C#N)c3)n2)cn1`, the growth is 63.3% in [1]; 78.9% in experiment [2]; 52% in experiment [3]; 25.5% in experiment [4]; 8.94% (active) in experiment [5]; 67% in [6]. For the same compound, the growth is 22% in experiment [7], 22.6% in experiment [8] and 42.7% in experiment [9].
As for `O=C(Oc1ccc[nH]c1=O)c1cc([N+](=O)[O-])cc([N+](=O)[O-])c1`, the growth in experiment [1] was 114%; in experiment [2] it was 104%; in [3], 98.6%; in [4], 97.2%; in [5], 111%; in experiment [6] it was 146%. Also, the figures for the growth in experiment [7], in [8] and in experiment [9] were 116%, 77.3% and 101%, respectively.
